Most compounds without a hit are left out; they make up all but 2.6% or so of the library.
Cruzain noTriton = blocks cruzain activity in detergent-free assay | Potency, µM, without a hit: max response, negative = inhibition, most hits filed as inhibitors | AID 1476 | purified cruzain, Z-FR-AMC fluorescence, no detergent | 200,000 compounds, 2.3% hits | P25779;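 note: plate controls were enzyme without inhibitor for no effect and buffer without enzyme for full effect; nearly all actives have a fitted effect of over 40% in size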
Target sequence (P25779 123-467 limits assumed): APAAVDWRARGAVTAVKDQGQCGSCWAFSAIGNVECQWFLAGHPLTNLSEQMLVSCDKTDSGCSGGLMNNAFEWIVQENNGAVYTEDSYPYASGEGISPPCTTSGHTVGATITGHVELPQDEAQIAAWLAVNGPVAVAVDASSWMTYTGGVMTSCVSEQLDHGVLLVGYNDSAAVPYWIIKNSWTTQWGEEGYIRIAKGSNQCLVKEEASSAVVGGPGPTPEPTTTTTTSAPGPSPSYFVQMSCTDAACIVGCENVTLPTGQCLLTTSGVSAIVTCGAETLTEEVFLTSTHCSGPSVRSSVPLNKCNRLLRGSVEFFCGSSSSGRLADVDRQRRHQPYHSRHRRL
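Detergent-free condition (0.00005% Triton X-100) in acetate buffer pH 5.5 with DTT. 1.5 nM enzyme and compound were pre-mixed 15 min, then 2 uM Z-FR-AMC substrate added; reaction progress from fluorescence change between first and third reads (60 s).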
Cruzain inh Det = inhibitors of Trypanosoma cruzi cruzain with detergent; purified cruzain, Z-FR-AMC fluorescence, 0.01% Triton; 200,000 compounds, 0.43% hits; P25779; Potency, µM, for inactives: max response, negative = inhibition, hits mostly inhibitors;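 note: plate controls were neutral wells for no effect and buffer without enzyme for full effect; nearly all actives have a fitted effect of over 40% in size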
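Cruzain (1.5 nM) preincubated 15 min at RT with compound in 100 mM sodium acetate pH 5.5, 5 mM DTT, 0.01% Triton X-100. Reaction started with 2 uM Z-FR-AMC; AMC fluorescence (ex 360/em 450 nm) change over 60 s gave rate.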
* = called active by the depositor; ? = inconclusive. Calls come from the whole dose curve; as a rule, active = well fitted curve in the direction sought with a large enough effect; inconclusive = small, poorly fitted or top-dose-only effect, or another doubt; inactive = no such curve, though single readings can be large; an effect the other way counts as inactive or inconclusive. Potency is the fitted concentration of half-maximal effect.

SMILES	Cruzain noTriton	Cruzain inh Det
O=S(=O)(NCCc1cn2ccccc2n1)c1ccc(F)c(C(F)(F)F)c1	-11%	25µM*
COc1cc(/C=N/NC(=S)Nc2cccc(S(=O)(=O)N(C)C)c2)ccc1O	-8%	-18%
CCOc1ccc(N2Cc3ccccc3C2)cc1	16µM*	4%
O=C(Oc1ccc2c(-c3ccccc3)cc(=O)oc2c1)c1cccs1	6.3µM*	-6%
CCOc1ccc(NC(=O)N2CCN(C(=O)c3nsc4ccccc34)CC2)cc1	7%	-5%
CC(C)CC(=O)Nc1cc([N+](=O)[O-])ccc1Cl	-8%	2%
CCOC(=O)c1c(C)c(-c2ccccc2)n(CC(=O)Nc2cc(OC)cc(OC)c2)c1C	-7%	-7%
COC(=O)c1ccc(C(/C=C/[C@@H](C)C(=O)NCCc2c[nH]c3ccccc23)NC(=O)OCc2ccccc2)cc1 (stereo partly specified)	-4%	-8%
COc1cc(-c2nc(Cn3nnc(C(=O)Nc4ccccc4)c3C)c(C)o2)cc(OC)c1OC	?	-7%
Cc1cc(C(=O)Nc2nnc(C3CCCCC3)s2)cs1	?	13%
COc1ccc(NC(=O)c2c(Nc3ccccc3)sc(C(=O)c3ccc(F)cc3)c2N)cc1	10µM*	-8%
O=C(N=Nc1c(O)n(Cc2ccccc2)c2ccccc12)c1cc2ccccc2cc1O	7.9µM*	-8%
CC(=O)NC1CC(=O)N(c2ccc3c(c2)OCCO3)C1 (stereo unspecified)	7%	0%
COc1cccc(NC(=O)CSC2=Nc3ccccc3C3=NC(CC(=O)NCc4ccc5c(c4)OCO5)C(=O)N23)c1 (stereo unspecified)	12%	-5%
N#Cc1ccc(-c2ccc(Cl)cc2)nc1SCC(=O)c1cccc(Cl)c1	10µM*	2%
Cc1ccc2c(c1)c(N=NC(N)=S)c(O)n2Cc1ccccc1	2.5µM*	?
CC[n+]1c(/C=C/C=C/N(C(C)=O)c2ccccc2)sc2ccccc21	20µM*	-4%
COc1cc(OC)c(NC2=C(c3ccc(C(F)(F)F)cc3)C(=O)c3ccccc32)cc1Cl	-1%	-8%
CCCCN=C1NN=C(c2cc3ccccc3o2)CS1	7.9µM*	-9%
Cc1cc(NC(=O)CSc2nc3cc(Cl)ccc3s2)no1	10µM*	1%
O=C(O)c1ccccc1C(=O)N1CCN(c2cccc(Cl)c2)CC1	-20%	-4%
CCCCOc1ccc(/C=C/C(=O)Nc2ccc([N+](=O)[O-])cc2C)cc1	25µM*	-1%
O=C(CN1C(=O)c2ccccc2C1=O)OC(C(=O)c1ccc(Cl)cc1)c1ccccc1 (stereo unspecified)	32µM*	2%
NC(=O)C1(N2CCCCC2)CCN(C(=O)Nc2ccc(C(F)(F)F)cc2)CC1	-3%	0%
C#CCSc1nc(-c2cccs2)ccc1C#N	-7%	-8%
SMILES	Cruzain noTriton	Cruzain inh Det
COc1ccc(NC(=O)CSC2=Nc3ccccc3C3=NC(CC(=O)NCc4ccco4)C(=O)N23)cc1 (stereo unspecified)	1%	1%
COC(=O)c1ccc(C=O)cc1	-11%	3%
Cc1nc(NC(=O)c2ccccc2)sc1-c1csc(Nc2ccc(F)cc2)n1	16µM*	-3%
COC(=O)[C@@]1(Cc2ccc(F)cc2)[C@H]2c3cc(C(=O)N(C)C)n(Cc4ccc(O)c(OC)c4)c3C[C@H]2CN1C(=O)c1ccccc1	?	-9%
Cc1cccc(-c2nnn3c2nc(NCc2ccc4c(c2)OCO4)c2ccccc23)c1	-3%	0%
O=C(Nc1ccc(N2CCOCC2)c(Cl)c1)c1cc2ccccc2o1	4%	-8%
COc1ccc(CCNc2nc3cc(OC)c(OC)cc3c3nc(-c4cccnc4)nn23)cc1OC	1%	0%
Cc1ccc(Cl)cc1N1CCN(C(c2cccnc2)c2nnnn2C2CCCCC2)CC1 (stereo unspecified)	11%	-6%
NC(=S)N/N=C\c1c[nH]c2ccccc12	0.32µM*	0.71µM*
COC(=O)C(C)NC(=O)C(C)NC(=O)OCc1ccccc1 (stereo unspecified)	-3%	0%
Cc1nn(Cc2ccc(C(=O)n3cccn3)o2)c(C)c1Br	1%	-7%
O=C1CCCC(=O)N1c1ccc(Oc2ccc(Cl)cc2)cc1	-1%	-4%
Cc1nnc(N/N=C/c2ccc(O)c([N+](=O)[O-])c2)[nH]c1=O	-3%	-4%
CCc1ccc(S(=O)(=O)NCCc2cn3ccccc3n2)s1	2%	3%
CC1CN(C(=O)N2CCC(C(=O)NC3CCCCCC3)CC2)c2ccccc2O1 (stereo unspecified)	7.9µM*	-3%
Cc1cccc(C)c1-n1c(C)cc(/C=N\Nc2ccc([N+](=O)[O-])cn2)c1C	16µM*	-4%
Cc1ccc2c(=O)c3ccccc3n(CCCN)c2c1C	-4%	0%
CC1=N/C(=C\c2ccc([N+](=O)[O-])cc2)C(=O)N1c1ccc(Br)c(C)c1	7.9µM*	-3%
CCCCCC(=O)Nc1nc(C)c(-c2csc(Nc3cc(OC)ccc3OC)n2)s1	?	5%
COc1ccc(C(=O)N2CCN(c3cccc(Cl)c3)CC2)cc1	12%	-5%
COc1ccc(C(=O)/C=C/c2cn(CC(O)CN3CCc4ccccc43)c3ccccc23)cc1OC (stereo unspecified)	-26%	-5%
Cc1nn(-c2ccccc2)c(N2CCCC2)c1/C=C1\N=C(c2ccccc2)OC1=O	0.79µM*	1.6µM*
COc1ccc(CNc2ncnc3c2c(-c2ccccc2)cn3-c2ccccc2)cc1	6%	1%
Cc1nc(NC(=O)c2ccccc2)sc1Cc1ccc2c(c1)OCO2	?	-4%
COc1ccccc1NC(=O)CSc1oc(-c2ccccc2)nc1S(=O)(=O)c1ccc(C)cc1	?	-5%
SMILES	Cruzain noTriton	Cruzain inh Det
CCOc1ccc(N2CC(=O)N(c3ccc(OCC)cc3)CC2=O)cc1	-9%	1%
Cc1cc(-c2csc(N)n2)c(C)n1CCC(C)C	25µM*	3%
O=C(Cn1nc(-c2ccc(Cl)cc2)c2ccccc2c1=O)Nc1cccc(Br)c1	-8%	-3%
CN(C)Cc1ccc(C(C)(C)C)cc1-c1cc(C(C)(C)C)ccc1CN(C)C	-6%	0%
Cc1ccc(CN2CCC(CNC(=O)c3cnn(-c4ccccc4)c3C3CCN(C(=O)OC(C)(C)C)CC3)CC2)cc1	-14%	-3%
COC(=O)c1ccc(NC(=O)CSc2nnc3c4ccccc4n(C(C)C)c3n2)cc1	-5%	-2%
O=C(Cn1c(=O)n(Cc2ccc3c(c2)OCO3)c(=O)c2ccccc21)N1CCCc2ccccc21	32µM*	-5%
O=P(O)(O)OC1[C@H](O)[C@H](OP(=O)(O)O)C(OP(=O)(O)O)[C@H](OP(=O)(O)O)[C@H]1O (stereo partly specified)	3%	4%
Cc1ccc(C(=O)c2cnc3ccccc3c2-c2ccccc2)cc1	5%	-1%
COc1ccc(C(=O)NNC(=O)c2cc3cc([N+](=O)[O-])ccc3oc2=O)cc1OC	1%	-1%
COC(=O)NC(=S)Nc1ccc(Oc2ccc(Cl)cc2)c(Cl)c1	-7%	-7%
Cc1ccc(NC(=O)C(C)OC(=O)c2ccc(NS(=O)(=O)c3ccc(F)c(F)c3)cc2)cc1 (stereo unspecified)	-23%	-10%
CCOC(=O)c1c(C)[nH]c(C)c1S(=O)(=O)N1CCCC(C(=O)N2CCN(c3cc(C)ccc3C)CC2)C1 (stereo unspecified)	?	-8%
CN(Cc1ccccc1)c1ccc(-c2nc(-c3ccco3)no2)cc1[N+](=O)[O-]	-20%	-11%
Cc1ccc(/C=C/C(=O)Nc2nc3ccccc3[nH]2)cc1	25µM*	3%
CCOc1ccc(-c2nn(-c3ccccc3)cc2/C=C2\SC(=S)N(C3CCS(=O)(=O)C3)C2=O)cc1 (stereo unspecified)	7.9µM*	-12%

High-throughput results as filed in PubChem BioAssay.
